Measurements reported in PubChem BioAssay AID1851 (National Center for Advancing Translational Sciences (NCATS), 2009).
The whole screen tested about 16,000 compounds, of which about 4,000 (25%) were called active. Roughly 26% stayed inconclusive and do not appear here. A selection follows. Values without a mark were called inactive. Calls follow the shape of the dose curve; as a rule, active = well fitted curve in the direction sought with a large enough effect; inconclusive = small, poorly fitted or top-dose-only effect, or effect the other way; inactive = no such curve, though single readings can be large or run the other way.

These compounds were tested against Cytochrome P450 2C9 (Homo sapiens) (UniProt P11712) (assay: Cytochrome panel assay with activity outcomes). Settings: recombinant CYP, pro-luciferin dealkylation, luminescence, p450-cyp2c9; series mostly up to 57.1 µM; activity, negative = inhibition: at the top concentration.
Sequence of Cytochrome P450 2C9 (Homo sapiens) (P11712 whole entry, looked up): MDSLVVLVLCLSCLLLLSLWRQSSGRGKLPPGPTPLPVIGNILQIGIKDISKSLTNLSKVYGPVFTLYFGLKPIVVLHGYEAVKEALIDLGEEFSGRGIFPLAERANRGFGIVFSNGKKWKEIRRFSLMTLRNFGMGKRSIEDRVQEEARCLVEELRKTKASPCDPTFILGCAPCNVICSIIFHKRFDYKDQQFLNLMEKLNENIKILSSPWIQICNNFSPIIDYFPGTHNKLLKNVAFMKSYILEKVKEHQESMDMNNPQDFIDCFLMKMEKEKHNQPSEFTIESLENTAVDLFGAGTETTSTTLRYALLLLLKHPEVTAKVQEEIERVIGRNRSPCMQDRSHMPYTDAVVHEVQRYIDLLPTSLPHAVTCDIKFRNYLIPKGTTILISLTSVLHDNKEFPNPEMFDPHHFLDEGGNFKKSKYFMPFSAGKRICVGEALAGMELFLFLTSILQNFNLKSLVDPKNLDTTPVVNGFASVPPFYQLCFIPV
% is scaled to controls: 0 for no effect and ±100 for the full control effect.

SMILES | activity, negative = inhibition | AC50
N[C@@H](Cc1c[nH]c2ccc([N+](=O)[O-])cc12)C(=O)O | 9.84% [at 11.4 µM] | –
CCCCN(C(=O)Nc1ccc(OCC)cc1)C1CCN(C(C)=O)CC1 | 2.54% (inactive) | –
N[C@@H](Cc1ccccc1)C(=O)O | 13.9% [at 11.4 µM] (inactive) | –
CC(C)=CCC/C(C)=C/CO/N=C1/C[C@@H](O)[C@@H](O)[C@@H]2[C@@H]3C(=O)N(Cc4ccc5c(c4)OCO5)C(=O)[C@H]3CC[C@H]12 | -26.4% [at 11.4 µM] (inactive) | –
CC(C)=CCC/C(C)=C/CO/N=C1/C[C@@H](O)[C@@H](O)[C@@H]2[C@@H]3C(=O)N(C[C@@H]4CCCO4)C(=O)[C@H]3CC[C@H]12 | 4.47% [at 11.4 µM] | –
CC(C)OC(=O)c1nnn(-c2nonc2N)c1CSc1ccccn1 | – | 1.58 µM (active)
c1ccc2c[n+](Cc3ccnc4ccccc34)ccc2c1 | -6.16% [at 11.4 µM] | –
CCS(=O)(=O)N1CCN(c2c(Cl)cccc2[N+](=O)[O-])CC1 | – | 11.2 µM (active)
CC(=O)OC[C@@H]1O[C@@H](O/N=C2/C[C@@H](O)[C@@H](O)[C@@H]3[C@@H]4C(=O)N([C@@H](C)c5ccccc5)C(=O)[C@H]4CC[C@@H]23)[C@H](OC(C)=O)[C@H](OC(C)=O)[C@@H]1OC(C)=O | 16.3% [at 11.4 µM] | –
CCOc1ccc(-c2cc(CCCC(=O)NCCc3ccc(OC)c(OC)c3OC)no2)cc1 | – | 1 µM (active)
COc1ccc(C2N(c3ccccn3)C(=O)C3CCCN32)c(OC)c1 (centres undefined) | -21.3% (inactive) | –
CCOC(=O)c1[nH]c2cc(OC)c(OC)cc2c1NC(=O)c1ccc2c(c1)OCO2 | 8.15% (inactive) | –
COc1cnc(NS(=O)(=O)c2ccc(N)cc2)nc1 | -9.19% [at 25.6 µM] | –
O=C(c1ccco1)N1CCC[C@@]2(CCN(Cc3nccs3)C2)C1 | -3.46% (inactive) | –
COc1cc2c(cc1OC)C(CCN)=NCC2 | -3.31% [at 11.4 µM] | –
Cc1cccc(NC2=NC(=S)N(c3ccc(C(=O)O)cc3)C23CCCCC3)c1 | – | 25.1 µM (active)
Cc1cccc(CNc2ccnc(-c3ccoc3)n2)c1 | -14.6% [at 2.29 µM] | –
CN(C)c1ccc(-c2cc(N(C)Cc3ccco3)ncn2)cc1 | -6.39% [at 2.29 µM] | –
COCC(=O)O[C@]1(CCN(C)CCCc2nc3ccccc3[nH]2)CCc2cc(F)ccc2[C@@H]1C(C)C | 13.1% (inactive) | –
CC(=O)OC[C@@H]1O[C@H](C/C=N\OC[C@@H](O)COCc2ccco2)C=C[C@@H]1OC(C)=O | 24.5% [at 11.4 µM] | –
COc1ccc(Oc2ncc3nc(CCc4ccccc4)c(=O)n(C4CC4)c3n2)cc1 | – | 12.6 µM (active)
COC(Cn1c(C)c(C(C)=O)c(C(C)=O)c1C)OC | 26.1% (inactive) | –
CS(=O)(=O)Nc1cccc(-c2cncnc2Nc2ccc(F)cc2)c1 | -8.15% [at 2.29 µM] (inactive) | –
C[N+](C)(N)Cc1csc(-c2ccc(Cl)cc2)n1 | 2.29% [at 11.4 µM] | –
CNC(=O)[C@H]1O[C@H](n2cnc3c(NCc4cccc(I)c4)ncnc32)[C@@H](O)[C@@H]1O | 26.3% (inactive) | –

SMILES | activity, negative = inhibition | AC50
COc1cccc(NC(=O)c2oc3ccccc3c2NC(=O)c2ccc3c(c2)OCO3)c1 | – | 3.55 µM (active)
CCO[C@H]1O[C@@H]([C@H](COCc2ccccc2)OCc2ccccc2)[C@@H](OCc2ccccc2)[C@H]1O | – | 10 µM (active)
O=C1COC(c2ccccc2O)=NN1CCCN1CCCC1 | 2.77% [at 11.4 µM] | –
CC(=O)N[C@H](Cc1ccc(O)cc1)C(=O)O | 2.06% [at 11.4 µM] | –
CCN(CC(=O)O)CC(=O)O | 8.87% [at 11.4 µM] | –
Cc1ccc(SCC(=O)Nc2cccc(NC(=O)c3ccco3)c2)cc1 | – | 4.47 µM (active)
CN=C1S/C(=C\c2ccc(Sc3ccc(Cl)cc3)o2)C(=O)N1C | – | 1.26 µM (active)
CC(C)(C)c1cc(/C=C(\C#N)C(N)=S)cc(C(C)(C)C)c1O | – | 0.1 µM (active)
O=C(O)C(=O)/C=C(\O)c1ccc(Br)cc1 | -19.1% [at 11.4 µM] | –
CCC/C=C(\CCC)C(NS(=O)(=O)c1cccs1)c1ccc(C(=O)OC)cc1 (centres undefined) | – | 2 µM (active)
CCCN1C(=O)C2(/C(=C(\O)c3ccc4c(c3)OCCO4)C(=O)C(=O)N2CCCOC)c2ccccc21 (centres undefined) | -25% (inactive) | –
COc1ccc(CNn2c(C)nc3ccccc3c2=O)cc1 | – | 5.62 µM (active)
O=C(CSc1nc2nc(-c3cccs3)cc(C(F)(F)F)c2c(=O)[nH]1)NCc1ccco1 | – | 0.631 µM (active)
Cc1ccc(-c2nc(-c3nccc4ccccc34)oc2-c2ccccc2)cc1 | -0.601% [at 11.4 µM] | –
COc1ccc(C(=O)/C=C(/C)N(C)C)cc1 | -8.1% (inactive) | –
O=C(O)c1cc2c(o1)CCC/C2=N\O | -26.6% (inactive) | –
CC(=O)n1nc(-c2ccco2)nc1N | -29.7% (inactive) | –
O=C(/C(=C/c1ccc(Cl)cc1)c1nc2ccccc2[nH]1)c1ccccc1 | – | 0.631 µM (active)
C[C@@]1(C(=O)O)NCCc2cc(O)c(O)cc21 | -29% (inactive) | –
CCOC(=O)N1CCN(c2nc(-c3ccco3)cc(C(F)(F)F)n2)CC1 | – | 1.12 µM (active)
O=C(O)c1cc(N=Nc2ccc([N+](=O)[O-])cc2)ccc1O | -19.1% [at 11.4 µM] | –
c1ccc2c(CC3=NCCN3)cccc2c1 | -5.9% [at 25.6 µM] | –
NC(=O)c1ccc(N2CCCCC2)c(N2C(=O)C3CC=CCC3C2=O)c1 (centres undefined) | -18.8% (inactive) | –
Nc1nc2n[nH]nc2c(=O)[nH]1 | -12.4% [at 25.6 µM] | –
